Laboratory results from paper PMC4336329 (PLoS ONE, 2015).
Screen size: about 310,000 compounds; about 14,000 (4.5%) showed an effect of 50% or more. Effects have a minus sign here. The sample as a whole holds a higher share of strong results than the screen did.

target: human ether-à-go-go-related gene (hERG) potassium channel (human, UniProt Q12809); experiment: primary screen, population patch clamp on CHO cells stably expressing hERG; higher = less effect of the substance
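Note: peak tail current of the secondary pulse compared with the same well before compound.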

human ether-à-go-go-related gene (hERG) potassium channel, sequence (Q12809 whole entry, looked up): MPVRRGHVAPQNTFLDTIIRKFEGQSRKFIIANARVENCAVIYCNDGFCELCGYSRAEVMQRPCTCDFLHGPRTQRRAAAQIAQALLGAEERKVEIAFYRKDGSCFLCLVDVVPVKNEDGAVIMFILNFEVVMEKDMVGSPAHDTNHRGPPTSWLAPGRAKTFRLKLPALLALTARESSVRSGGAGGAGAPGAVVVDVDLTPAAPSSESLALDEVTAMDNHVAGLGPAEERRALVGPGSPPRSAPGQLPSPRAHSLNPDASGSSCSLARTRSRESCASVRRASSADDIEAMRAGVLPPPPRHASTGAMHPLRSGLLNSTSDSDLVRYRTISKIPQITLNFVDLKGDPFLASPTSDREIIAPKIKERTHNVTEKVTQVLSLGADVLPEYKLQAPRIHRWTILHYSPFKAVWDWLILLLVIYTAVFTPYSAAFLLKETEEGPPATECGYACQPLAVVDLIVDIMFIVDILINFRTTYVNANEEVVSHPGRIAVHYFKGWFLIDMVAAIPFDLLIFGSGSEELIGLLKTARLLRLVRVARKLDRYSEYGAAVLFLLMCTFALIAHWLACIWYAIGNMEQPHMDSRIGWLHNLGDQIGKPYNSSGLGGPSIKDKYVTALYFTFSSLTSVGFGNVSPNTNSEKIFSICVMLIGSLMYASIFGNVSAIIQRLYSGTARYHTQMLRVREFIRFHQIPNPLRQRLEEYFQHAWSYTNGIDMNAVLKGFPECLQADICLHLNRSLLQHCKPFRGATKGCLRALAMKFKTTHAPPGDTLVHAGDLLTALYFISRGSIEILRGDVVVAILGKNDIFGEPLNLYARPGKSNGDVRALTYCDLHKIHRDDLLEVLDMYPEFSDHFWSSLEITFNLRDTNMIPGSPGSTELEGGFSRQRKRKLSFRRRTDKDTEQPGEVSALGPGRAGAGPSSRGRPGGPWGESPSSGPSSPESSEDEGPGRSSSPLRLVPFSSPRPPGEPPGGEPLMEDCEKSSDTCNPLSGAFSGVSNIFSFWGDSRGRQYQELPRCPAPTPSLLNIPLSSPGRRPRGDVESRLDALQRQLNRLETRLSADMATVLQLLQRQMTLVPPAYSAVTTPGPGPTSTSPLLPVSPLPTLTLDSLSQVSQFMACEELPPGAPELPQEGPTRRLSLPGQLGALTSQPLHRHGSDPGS

Compound	hERG current change (%, negative = inhibition) at 10uM [%]
CC(C)Cc1nnc(NC(=O)C23CC4CC(CC(C4)C2)C3)s1	5.58
OCCOc1ccc(CN2CCN(CCCc3ccccc3)C(CCO)C2)cc1 (centres unmarked)	-63.3
CCOC(=O)C1(CCOc2ccccc2)CCN(Cc2cnc(SC)nc2)CC1	-72.2
COc1ccc(C)cc1Nc1n[n+](C)c(-c2c3ccccc3cc3ccccc23)s1.[Cl-]	13.3
Cc1cc(SCC(=O)NN=C2CCN(C(C)C)CC2)c(C)cc1Br	-69.4
Cc1ccccc1Cn1cc(S(=O)(=O)CC(=O)N2CCCCC2)c2ccccc21	7.27
COc1ccccc1CN1CCN(C(=O)c2cccc3ccccc23)CC1	3.48
CCCCn1c(N)c(N(CC(C)C)C(=O)c2ccc(-c3ccc(Cl)cc3)o2)c(=O)[nH]c1=O	1.07
COc1ccc(C(C)(C)C)cc1NC(=O)C1C2C=CC(C2)C1C(=O)O (centres unmarked)	12.5
COCCn1nnnc1CN1CCC(C)CC1	-2.19
O=C1/C(=C2\C(=O)N(Cc3ccc(F)cc3)c3ccccc32)SC(=S)N1CCS(=O)(=O)O	4.31
COC(=O)c1ccccc1NC(=O)c1cccc(COc2ccccc2Cl)c1	10.6
CCOc1ccc(CCNC(=O)c2cccc(S(=O)(=O)N3CC(C)OC(C)C3)c2)cc1OCC (centres unmarked)	-27.3
CCC(C)C(NC(=O)C1CCC(C)CC1)C(=O)NC(C(=O)OC)C(C)C (centres unmarked)	-0.903
Br.C=CCn1c(=N)n(CC(=O)c2cccc([N+](=O)[O-])c2)c2ccccc21	-56.7
CC(C)CCN1CCN(Cc2cccn2-c2ccccn2)CC1CCO (centres unmarked)	-75.5
Cc1ccc(CSc2nnc(-c3ccccn3)n2C)cc1	-3.39
Cc1cc(C)c(C(=O)N2CCCC(CNC(=O)C3(c4ccc(Cl)cc4)CC3)C2)c(=O)[nH]1 (centres unmarked)	6.58
COc1ccc(N2CCN(c3nc(Cl)nc(Nc4ccc(F)cc4)n3)CC2)cc1	7.8
COc1cc(OC)cc(C(=O)Nn2cc(C(=O)N3CCN(C)CC3)c3ccccc3c2=O)c1	2.72
Cl.OC(COc1c(F)cc(Br)cc1F)CN1CCc2ccccc2C1 (centres unmarked)	-72.2

Compound	hERG current change (%, negative = inhibition) at 10uM [%]
CCc1ccccc1N(CC(=O)NCc1ccco1)C(=O)CCC(=O)Nc1nccs1	0.493
O=C(NCc1cccnc1)/C(=C/c1ccc(-c2cccc(Cl)c2)o1)S(=O)(=O)c1ccccc1	-26.2
O=C(Cn1nnc(-c2ccccc2)n1)c1ccccc1	7.22
COc1ccc(C(=O)NC(=S)N(CCC(C)C)c2c(N)n(Cc3ccccc3)c(=O)[nH]c2=O)cc1	-5.8
COc1cc(Cl)c(C)cc1NC(=O)CN1CCN(C(=O)C2CC2)CC1	-59.6
Cc1nc2nc[nH]n2c(=O)c1CCC(C)C	4.34
COC(=O)CCCC1=CC2=C(c3ccccc3)C(=O)C(C)(OC(=O)C3CCCC3)C(=O)C2=CN1Cc1ccc(OC)cc1 (centres unmarked)	-4.26
O=C(NCc1ccco1)c1cc(-c2ccccc2)nn1CC1CC(c2cccnc2)=NO1 (centres unmarked)	-63.9
CCc1ccccc1N1CN(Cc2cccnc2)CNC1=S	3.35
Cc1ccc(Cl)cc1NS(=O)(=O)c1ccc2oc(=O)ccc2c1	-25.7
Cn1c(=O)cc(OCC(=O)N2CCN(c3ccccc3F)CC2)c2ccccc21	-17.5
O=C1c2ccccc2C(=O)C12OC2c1ccc(Cl)cc1 (centres unmarked)	6.63
CCOc1ccc(C(=O)Nc2cccc3nsnc23)cc1[N+](=O)[O-]	5.23
CC(=O)c1ccc(NC(=O)C2CCCN(c3ncnc4c3nc3n4CCCCC3)C2)cc1 (centres unmarked)	-24.1
COc1cc(/C=N/NC(=O)CCOc2ccccc2C)cc(Br)c1O	-16.4
O=C(NC1CCCN(Cc2ccc(Cl)cc2)C1)c1c(F)cccc1F (centres unmarked)	-15.7
c1ccc2[nH]c(CN3CCCCC3)nc2c1	1.41
COC(=O)CSc1nnc(-c2ccoc2C)n1-c1ccc(OC)cc1	-18.3
CCN(c1ccccc1)S(=O)(=O)c1ccc(Cl)c(NC(=O)CN2CCN(C)CC2)c1	-59.2
CC(C)(C)c1ccc(OCCC(=O)OCC(=O)Nc2cccnc2Cl)cc1	-2.33
CC(C)(C)c1ccc(C(=O)N2CCN(CCNC(=O)C(=O)NCc3ccccc3)CC2)cc1	-57

Compound	hERG current change (%, negative = inhibition) at 10uM [%]
CNS(=O)(=O)c1cccc(C(=O)NCC(c2cccs2)N(C)C)c1 (centres unmarked)	-5.25
COc1ccc(OCC(=O)N/N=C2\CCCCc3ccccc32)cc1	-12.3
CCN(CC(=O)NCc1ccc(Cl)cc1)C(=O)CSCC(=O)Nc1ccc(C)cc1	-77.9
Cc1ccc(C2N(c3ccccc3)C(=S)N3CCCN23)cc1 (centres unmarked)	7
O=C(NCc1ccccc1)[C@]1(C(F)(F)F)C[C@H](CCc2ccccc2)CCCO1	3.84
Cc1ccc(CONC(=O)c2ccc(OC(F)F)cc2)cc1	-30.9
COc1ccc(-n2c(C)nc3sc4c(c3c2=O)CCCC4)cc1	-20.3
Cc1cc(/C=C(\C#N)C(=O)Nc2ccccc2)c(C)n1-c1cccnc1	8.27
Cc1cccc(OCC(=O)N=Nc2c(O)[nH]c3ccc([N+](=O)[O-])cc23)c1	-2.59
COc1ccccc1Nc1nc(-c2ccccc2)nc2ccccc12	23.5
CCc1ccc(-c2cc3c(=O)n(CC(=O)NCCCN4CCN(Cc5ccccc5)CC4)nc(C)n3n2)cc1	-22.7
CC1(C)CC(=O)c2cc(C(=O)N3CCCC(C)(C)C3)c(=O)n(-c3ccccc3)c2C1	11.5
Cc1nn(-c2ccc(N3CCCCC3)nn2)c(C)c1CCC(=O)Nc1cccc(F)c1	-19
Cn1c(=O)[nH]c(=O)c2c1nc(CN1CCN(c3cccc(Cl)c3)CC1)n2CCc1ccccc1	-21.8
CC(C)(C)n1nnnc1C(c1cccnc1)N1CCN(c2ccccc2)CC1 (centres unmarked)	-8.19
Cc1ccc(S(=O)(=O)N2CCN(C(=O)c3ccc(-n4cncn4)c([N+](=O)[O-])c3)CC2)cc1C	-72.7
COc1cccc(NC(=O)CSc2nnc(-c3ccoc3C)n2C)c1	4.35
Nc1ccc(C#Cc2c(-c3ccsc3)oc3ccc(N4CCOCC4)cc23)cc1	5.98
C#CCNc1nc(CC)nc2c1nnn2Cc1ccccc1F	-0.696
COC(=O)c1ccc(N2CCN(c3ccccc3)CC2)c(NC(=O)C2CC2)c1	-35.6
CC(C)(C)c1ccc(OCCOCCn2cnc3ccccc3c2=O)cc1	-36.8

Compound	hERG current change (%, negative = inhibition) at 10uM [%]
CCCC(=O)Nc1nnc(Cc2ccccc2)s1	-0.72
CCOC(=O)C1(CCc2ccccc2)CCN(Cc2c(O)cccc2OC)CC1	-95.1
C=CCc1ccc(OCCOc2cccc3ccc(C)nc23)c(OC)c1.O=C(O)C(=O)O	-6.6
CC(C)C(=O)Nc1cccc(C(=O)Nc2ccc(S(=O)(=O)Nc3nccs3)cc2)c1	8.32
OC(c1ccccc1)(c1ccccc1)C1CCN(C(=S)NCCc2ccccc2)CC1	16.3
CC(=O)c1c(-c2ccc(C)cc2)nc2c3ccccc3ccn12	10.2
CC(C)(C)NS(=O)(=O)c1ccc(CCC(=O)NCc2ccco2)cc1	2.7
CCCCCCCCN[C@H](C)[C@@H](O)c1ccc(SC(C)C)cc1	-67.4
COc1ccc(Cn2c(=S)[nH]c3cc(OC)c(OC)cc3c2=O)cc1	20.4
COc1ccc(CSC2=NCCN2)cc1Br	1.43
Cc1ccc(NC(=S)N2CCN(S(=O)(=O)c3c(F)cccc3F)CC2)cc1C	-17.6
CCc1ccc(C(=O)NNC(=O)CCc2nc3ccccc3c(=O)[nH]2)cc1	-7.54
CCCNC(=O)CN(Cc1ccccc1F)S(=O)(=O)c1ccc(C)cc1	-6.17
CCc1ccc(NC(=O)CN2CC(c3ccccc3)CC2=O)cc1 (centres unmarked)	-27.6
COc1ccc(NC(=O)CN2CCN(S(=O)(=O)c3ccc(C(C)C)cc3)CC2)cc1OC	-66.5
COCc1ccc(C(=O)N2CCCC(N(C)Cc3ccccc3)C2)s1 (centres unmarked)	-8.86
COC(=O)c1[nH]c2cc(OC)ccc2c1NC(=O)c1c(F)cccc1F	2.79
O=C(COc1ccc(C(=O)O)cc1)Nc1cccc(C(F)(F)F)c1	22.5
COc1ccc(CN2C3CCCC2CC(NC(=O)Nc2ccccc2)C3)cc1 (centres unmarked)	-74.1
CCN(CC)CCN(Cc1cc2cc3c(cc2[nH]c1=O)OCCO3)C(=S)NCC(C)C	-4.96
